AC50 and activity, negative = inhibition data for 98 molecules are collected here from PubChem BioAssay AID1851 (National Center for Advancing Translational Sciences (NCATS), 2009).

Hit rate of the full screen: of about 16,000 compounds, about 5,700 (36%) were called active. Another 24% or so got no clear call; they are omitted. The list shows a part of the results. Unmarked numbers belong to inactive results. Calls follow the shape of the dose curve; as a rule, active = well fitted curve in the direction sought with a large enough effect; inconclusive = small, poorly fitted or top-dose-only effect, or effect the other way; inactive = no such curve, though single readings can be large or run the other way.
% is scaled to controls: 0 for no effect and ±100 for the full control effect.

For the assay, the target named is Cytochrome P450 1A2 (Homo sapiens) (UniProt P05177). Briefly: Cytochrome panel assay with activity outcomes. Conditions: recombinant CYP, pro-luciferin dealkylation, luminescence, p450-cyp1a2; series mostly up to 57.1 µM.
Chain of Cytochrome P450 1A2 (Homo sapiens) (P05177 whole entry, looked up): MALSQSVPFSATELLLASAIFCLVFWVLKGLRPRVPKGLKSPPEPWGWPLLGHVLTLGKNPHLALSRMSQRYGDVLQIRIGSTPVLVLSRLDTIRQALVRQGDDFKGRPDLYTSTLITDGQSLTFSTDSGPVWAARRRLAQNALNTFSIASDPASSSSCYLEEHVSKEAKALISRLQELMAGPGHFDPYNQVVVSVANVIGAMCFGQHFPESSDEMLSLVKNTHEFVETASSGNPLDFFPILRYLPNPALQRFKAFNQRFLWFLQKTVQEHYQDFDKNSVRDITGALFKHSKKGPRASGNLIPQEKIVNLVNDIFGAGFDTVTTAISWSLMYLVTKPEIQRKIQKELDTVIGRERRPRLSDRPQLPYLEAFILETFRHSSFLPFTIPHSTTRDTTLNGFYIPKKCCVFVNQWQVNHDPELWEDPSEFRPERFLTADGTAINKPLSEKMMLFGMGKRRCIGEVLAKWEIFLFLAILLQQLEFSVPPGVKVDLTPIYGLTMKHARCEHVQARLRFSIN
As usually defined, the AC50 is the midpoint of the concentration-response curve, whichever way the signal moves. In the case of `CCCn1nc2cc(C(=O)NCc3ccc4c(c3)OCO4)ccc2c1OCC`, the AC50 entry is “inactive”.
Regarding `COc1cccc([C@@H]2Oc3ccc(OC)cc3/C(=N/OC[C@@H](O)COCc3ccco3)[C@@H]2O)c1`, the activity, negative = inhibition was -3.42% [at 11.4 µM].
As to `CCOC(=O)CSc1n[nH]c(-c2cccnc2)n1`, the AC50 is 2.51 µM (active).
As for `Fc1ccc(Nc2ccnc(-c3ccc4c(c3)OCO4)n2)cc1`, the AC50 was 0.631 µM (active).
For the molecule `O=C(NCc1ccccc1Cl)c1ccc2c(=O)n(CCCN3CCCC3=O)c(=S)[nH]c2c1`, the AC50 entry was “inactive”.
Turning to `Cc1ccc(CSc2nnc([C@@H]3CCCN3)o2)cc1`, the AC50 was 15.8 µM (active).
Take `O=Nc1ccc(NOC(=O)c2ccc(Br)cc2)cc1`: the AC50 entry is “inactive”.
As to `O=C(c1ccncc1)N1CCC2(CCN(Cc3ccccc3)CC2)CC1`, the AC50 entry is “inactive”.
As for `NC(=O)C1(NC(=O)[C@@H]2CC3(CC(c4cccc(NC(=O)c5cc([N+](=O)[O-])cc([N+](=O)[O-])c5)c4)=NO3)CN2C(=O)c2ccccc2)CC1` (stereo partly drawn), the AC50 result is “inactive”.
Consider `O=C1C2C3C=CC(C2C(=O)N1CN1CCOCC1)C1C2C(=O)N(CN4CCOCC4)C(=O)C2C31` (stereo not drawn), for which the activity, negative = inhibition was -7.11% [at 11.4 µM].
Take `Nc1nc2ncc(CNc3ccc(C(=O)N[C@@H](CCC(=O)O)C(=O)O)cc3)nc2c(=O)[nH]1`: the AC50 entry was “inactive”.
Regarding `O=C(O)CCC(=O)N1CCc2cc(S(=O)(=O)NCc3cccs3)ccc21`, the AC50 entry was “inactive”.
Consider `COC(=O)C/C=C\[C@H](C)[C@@H](OC)c1ccccc1Br`, for which the activity, negative = inhibition is -0.474% [at 11.4 µM].
Regarding `O=C(c1csnn1)N1CCC2(CC1)CN(c1ccccc1)C2`, the AC50 entry is “inactive”.
For `O=C1CSc2ccc(C(=O)NCCC3=CCCCC3)cc2N1`, the AC50 is 3.16 µM (active).
Regarding `C#CCCCO/N=C1/C[C@@H](O)[C@@H](O)[C@@H]2[C@@H]3C(=O)N(C[C@@H]4CCCO4)C(=O)[C@H]3CC[C@H]12`, the activity, negative = inhibition was -2.74% [at 11.4 µM].
Take `CCNc1ncc2nc(-c3cccc(C#N)c3)c(=O)n(C)c2n1`: the AC50 was 2.51 µM (active).
On to `COCCn1c(=O)c(-c2ccccc2)nc2cnc(OC)nc21`, for which the AC50 was 1 µM (active).
The same measure, in the same setting: the value for `Cc1ccc(NC(=O)NNC(=O)Cn2nc(-c3ccccc3)c(-c3ccccc3)c(C#N)c2=O)cc1` was “inactive”; that for `NCCSCCc1ccccc1` was 5.01 µM (active); that for `NC(=S)Nc1cc2ccccc2c2ccccc12` was 0.0708 µM (active).
`Cc1ccccc1-c1nccc(NCc2cccs2)n1`: the AC50 was 0.501 µM (active).
For the molecule `O[C@H](CNc1ccccn1)c1ccccc1`, the activity, negative = inhibition was -29.6% [at 11.4 µM].
Consider `Cc1nc2ccc(S(=O)(=O)NC(CC(C)C)C(=O)O)cc2s1` (stereo not drawn), for which the AC50 result was “inactive”.
For the molecule `CC(C)CNc1nc(N)[nH]c(=O)c1NC=O`, the activity, negative = inhibition is -20.7% [at 11.4 µM].
Regarding `COc1ccc2c(c1)-c1ccccc1S(=O)(=O)N2C(C)=O`, the concentration at half-maximal activity (AC50) is 20 µM (active).
The same measure, in the same setting: the result for `Cc1nc2cnc(N3CCOCC3)nc2n(C)c1=O` reads 6.31 µM (active); that for `Cc1ccc(C(=O)N/C(=C/C=C/c2ccccc2)C(=O)NCc2ccco2)cc1`, “inactive”.
For the molecule `CS(=O)(=O)c1ccccc1-c1nc(-c2cc(C(F)(F)F)cc(C(F)(F)F)c2)no1`, the AC50 result was “inactive”.
With `CC(C)(C)[Si](C)(C)c1c2c(nc3ccc(OCc4ccccc4)cc13)-c1cccc(=O)n1C2`, the AC50 is 5.01 µM (active).
Turning to `COc1ccc(CC(=O)NCCN2CCCC2)cc1`, the AC50 result is “inactive”.
Regarding `c1ccc2c(CN3CCN(Cc4c[nH]c5ccccc45)CC3)c[nH]c2c1`, the activity, negative = inhibition was -18.1% [at 2.29 µM].
As to `CCCCOC(=O)C1=C(C)Nc2ncnn2C1c1cc(OC)ccc1OC` (stereo not drawn), the AC50 result was “inactive”.
On the same count and under the same terms, the result for `COc1ccc(CCn2c(C)cc(C(=O)CSc3nc(N)cc(=O)[nH]3)c2C)cc1` reads “inactive”.
For `c1ccc2cc(C3=NCCN3)ncc2c1`, the concentration at half-maximal activity (AC50) is 0.501 µM (active).
On to `COC(=O)c1ccc(Oc2cc(C)nc(-n3nc(C)cc3C)n2)cc1`, for which the half-maximal activity concentration (AC50) is 8.91 µM (active).
Regarding `Cc1n[nH]c(=S)n1/N=C/c1ccccc1OCc1ccc(Cl)cc1`, the half-maximal activity concentration (AC50) is 1.58 µM (active).
On to `N#C/C(=C\c1ccc(O)c(O)c1)C(N)=O`, for which the AC50 is 39.8 µM (active).
As for `CN(CCO)c1cc(Sc2nc3ccccc3s2)c2nonc2c1[N+](=O)[O-]`, the AC50 is 14.1 µM (active).
For `CC(=O)N1CCC2(CCCN(C(=O)Nc3cccc(F)c3)C2)CC1`, the AC50 result is “inactive”.
Regarding `O=C(Oc1ccccc1)N1CCC[C@@]2(CCN(c3ncccn3)C2)C1`, the concentration at half-maximal activity (AC50) was 12.6 µM (active).
Consider `O=C1c2ccccc2N[C@H](c2cc(Cl)cc(Cl)c2O)N1CCc1ccccn1`, for which the activity, negative = inhibition is 5.81% [at 2.29 µM].
With `COCCNc1ncnc2ccc(-c3cccnc3)cc12`, the AC50 was 0.2 µM (active).
Turning to `C=CCOc1c(Br)cc(CNc2ccc(NC(=O)C(C)C)c(OC)c2)cc1OC`, the AC50 is 15.8 µM (active).
In the case of `CCOC(=O)c1cc(-c2ccccc2)sc1NC(=O)c1ccc(OC)cc1`, the AC50 is 8.91 µM (active).
On to `CSc1nc(C)c2c(n1)N(c1ccc(C(C)C)cc1)CC2`, for which the half-maximal activity concentration (AC50) was 2 µM (active).
Same read-out and setting: the result for `Cc1cc(C)n(-c2nc(Nc3ccccc3C)nc(-n3nc(C)cc3C)n2)n1` reads “inactive”.
Turning to `S=C1NC2=C(C(c3ccc(Br)cc3)N1)N1CCC2CC1` (stereo not drawn), the AC50 result was “inactive”.
In the case of `Cc1ccc(NC(=O)C2CCN(S(=O)(=O)c3c(C)n[nH]c3C)CC2)nc1`, the AC50 entry is “inactive”.
As for `O=Nc1c(O)n(Cc2ccc(Cl)cc2)c2ccccc12`, the half-maximal activity concentration (AC50) is 14.1 µM (active).
Take `CCn1c(=O)c2[nH]c(-c3ccccc3)nc2n(CC)c1=O`: the AC50 was 1 µM (active).
Turning to `O=C1C[C@H]2C(=O)[C@@H]1[C@@H](C(=O)O)[C@H]2C(=O)O`, the activity, negative = inhibition was -11% [at 11.4 µM].
Take `CC(Oc1ccc(O)cc1)(P(=O)(O)O)P(=O)(O)O`: the AC50 result was “inactive”.
For the molecule `COc1ccc(S(=O)(=O)Nc2ccc(F)cc2)c(C)c1C`, the AC50 is 14.1 µM (active).
Same read-out and setting: the value for `Cc1nc2ccccn2c1/C(O)=C1\C(=O)C(=O)N(CCCn2ccnc2)C1c1ccncc1` (stereo not drawn) was “inactive”.
The same measure, in the same setting: the value for `COc1ccccc1-c1cncnc1NCCNC(C)=O` was “inactive”.
In the case of `O=C(c1cc(Cl)c(=O)n(Cc2ccc(Cl)cc2)c1)N1CCOCC1`, the AC50 result is “inactive”.
`O=c1cc(CO)oc(CN2CCCC2)c1O`: the AC50 result is “inactive”.
Take `Cc1cc(C)n(-c2nc3c(c(=O)[nH]c(=O)n3C)n2CC(C)C)n1`: the AC50 entry is “inactive”.
Consider `CC(C)(C)OC(=O)N1CCCC1C(=O)NCCc1ccccc1` (stereo not drawn), for which the AC50 result was “inactive”.
Consider `CCn1c(=O)c2c(O)cc(=O)oc2c2ccccc21`, for which the concentration at half-maximal activity (AC50) was 11.2 µM (active).
Regarding `CCCCCOc1ccc(C(=O)NCC2(c3ccccc3)CCOCC2)cc1`, the AC50 is 15.8 µM (active).
Consider `CCn1c(=O)cc(SCC(=O)N2CCN(C(=O)c3ccco3)CC2)c2ccccc21`, for which the AC50 result is “inactive”.
The same measure, in the same setting: the value for `CN1CCN(c2ccnc(-c3ccoc3)n2)CC1` was 12.6 µM (active); that for `CC(=O)Nc1ccc(NC2=Nc3ccccc3N3C2=Nc2c(c(C)nn2-c2ccccc2)C3c2ccccc2)cc1` (stereo not drawn) was “inactive”.
Still for that read-out and setting: the result for `CCC(=O)O[C@@]1(C(=O)CCl)[C@@H](C)C[C@@H]2[C@H]3CCC4=CC(=O)C=C[C@@]4(C)[C@]3(F)[C@@H](O)C[C@@]21C` reads “inactive”.
For `O=C(NC1CCCCC1)C(c1ccccc1)N1CCOCC1` (stereo not drawn), the AC50 entry is “inactive”.
On to `Cc1ccccc1-c1ccc2ncnc(N3CCN(C)CC3)c2c1`, for which the AC50 is 3.16 µM (active).
For the molecule `O=C(CC(c1ccccc1)c1ccccc1)Nc1ccc2c(c1)OCCO2`, the half-maximal activity concentration (AC50) is 10 µM (active).
Still for that read-out and setting: the value for `Cc1ccnc(NCn2nnc3ccccc32)c1` was 28.2 µM (active).
Still for that read-out and setting: the result for `COc1ccccc1-c1cc(NCc2cnc(C)cn2)ncn1` reads 12.6 µM (active); that for `Cc1cccc(NC(=S)Nc2ccc(Br)cc2)c1`, 3.55 µM (active).
As for `c1ccc(CCc2nc(-c3ccccc3)no2)cc1`, the half-maximal activity concentration (AC50) is 2.82 µM (active).
Take `O=C(COc1ccc2ccccc2c1)N1CCN(C(=O)c2cccnc2)CC1`: the AC50 result is “inactive”.
On to `CC(=O)Oc1ccc(C(c2ccc(OC(C)=O)cc2)c2ccccn2)cc1`, for which the AC50 result was “inactive”.
`O=C(O)c1ccc2c3c1cccc3c(=O)n1c3ccccc3nc21`: the AC50 is 15.8 µM (active).
In the case of `COc1ccccc1CNc1ncnc2ccc(-c3ccoc3)cc12`, the AC50 was 2.51 µM (active).
Still for that read-out and setting: the result for `COC(=O)c1[nH]c2cc(OC)ccc2c1NC(=O)CCN1CCSCC1` reads 1.41 µM (active).
For the molecule `Cc1nonc1NC(=O)OCCN1CCOC1=O`, the AC50 entry was “inactive”.
For `O=C(OCCCN1CCCCC1)c1ccc(O)cc1`, the activity, negative = inhibition was -21.1% [at 11.4 µM].
`CC1CCN(C(=O)c2ccc(COc3ccccc3Cl)o2)CC1`: the AC50 was 3.16 µM (active).
Still for that read-out and setting: the result for `O=S(=O)(c1ccc(F)cc1)n1ccc(-c2cnc(-c3ccccc3)s2)n1` reads 2.24 µM (active); that for `CC(C)c1cccc2cc3c(nc12)-c1cccc(=O)n1C3`, 0.501 µM (active).
`N[C@H](CCC(=O)N[C@H](CSN=O)C(=O)NCC(=O)O)C(=O)O`: the AC50 result is “inactive”.
With `N#Cc1ccc(CN2CCC3(CC2)CCN(C(=O)c2csnn2)CC3)cc1`, the AC50 result was “inactive”.
For the molecule `Cc1ccc(S(=O)(=O)Nc2ccccc2C=O)cc1`, the activity, negative = inhibition was -16% [at 11.4 µM].
For `CC1(C)O[C@H]2C[C@@H]3[C@H]4CCC5=CC(=O)CC[C@@]5(C)[C@]4(F)[C@@H](O)C[C@@]3(C)[C@@]2(C(=O)CCl)O1`, the AC50 entry is “inactive”.
With `C=CCn1c(=O)c(C(=O)NCCN(CC)CC)c(O)c2ccccc21`, the half-maximal activity concentration (AC50) is 1.41 µM (active).
For `COc1cccc(C(=O)/C=C/c2ccc(SC)cc2)c1`, the AC50 is 2.51 µM (active).
`COc1ccc(C(=O)COC(=O)c2ccc(NC(=O)c3ccccc3)cc2)cc1`: the AC50 result is “inactive”.
As to `Cc1ccccc1S(=O)(=O)Oc1ccccc1C(=O)Oc1ccccc1`, the AC50 was 3.55 µM (active).
As for `C[C@@H]1CCCN(CP(=O)(c2ccccc2)c2ccccc2)C1`, the activity, negative = inhibition was -3.49% [at 11.4 µM].
As for `CS(=O)(=O)N1CCC2(CC1)CN(c1ccncc1)C2`, the AC50 result was “inactive”.
Still for that read-out and setting: the result for `Cc1cccc(CNc2ncnc3ccc(-c4ccc5c(c4)OCO5)cc23)c1` reads 0.501 µM (active).
On the same count and under the same terms, the value for `CN1CCc2c(c3ccccc3n2Cc2ccccc2)C1` was 5.01 µM (active); that for `CC(=O)NCCNc1nc(-c2ccc(C(=O)N(C)C)cc2)nc2ccccc12` was “inactive”.
As to `CSc1nc(O)c(Cc2ccccc2)c(=O)[nH]1`, the AC50 entry was “inactive”.
With `CS(=O)(=O)Nc1cccc(-c2cc(Nc3ccccc3)ncn2)c1`, the half-maximal activity concentration (AC50) was 0.398 µM (active).
